In PubChem BioAssay AID1578 (Sanford-Burnham Center for Chemical Genomics, 2009) one finds inhibition data, which are given here for 92 compounds.

SMILES strings stand for the structures. Screen size: about 290,000 compounds; about 3,000 (1%) were called active. Only a selection was taken, and actives are over-represented in it overall. A number with no mark means an inactive call. No stated cut-off is given here; in the data, active means inhibition mostly above about 36% (no sharp cut-off); inactive means mostly below about 34%.

The nature of the assay: inhibition of NOD1-driven NF-kB reporter – cell-based, luminescence, uHTS, primary screen (AID 1578).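 Further: HEK-293T reporter cells stimulated with the NOD1 agonist gamma-tri-DAP.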 The settings on record: NOD1-driven NF-kB luciferase reporter cells, at 4 µM, active compounds read high. (In general: In a reporter assay the amount or activity of a reporter protein is the signal.)
For the compound `O=C(Cc1ccc(Cl)cc1Cl)Nc1ccncc1`, the inhibition (as a rule, the relative decrease from the control value, in per cent) is 42.8%.

For `CCn1c(=N)n(CC(O)c2ccco2)c2ccccc21` (configuration not stated), the inhibition is 11%.

In the case of `COc1ccc(C2NC(=S)NC(O)(C(F)(F)F)C2C(=O)c2cccs2)cc1` (configuration not stated), the inhibition was -33.8%.

Consider `C=CCN(CC=C)CC(=O)Nc1cccc(Oc2cnccn2)c1`, for which the inhibition is 1.4%.

In the case of `Cc1ccc(N=Nc2c(N)[nH]n3c(=O)cc(-c4ccccc4)nc23)cc1`, the inhibition was 76% (active).

With `CCCCC(=O)Nc1cc2nn(-c3ccc(OC)cc3)nc2cc1C`, the inhibition was -94.7%.

Regarding `CNC(=O)CSc1nc2cc(S(=O)(=O)Nc3ccc(OC)cc3)ccc2o1`, the inhibition was -1.2%.

`Cc1nn(C)c(Nc2ccc(Br)cc2)c1Br`: the inhibition was 44.9% (active).

In the case of `S=C(Nc1ccccc1)N1CCN(c2ccccn2)CC1`, the inhibition was -29.8%.

For `CC(C)(C)c1ccc(C(=O)NC(=S)NCc2ccco2)cc1`, the inhibition was -11%.

Consider `NC(=O)c1cc(-c2csc(NCCc3ccccc3)n2)ccc1O`, for which the inhibition was -52.8%.

With `COc1cc(/C=N/Nc2nc(-c3ccc(S(=O)(=O)N(C)C)cc3)cs2)ccc1O`, the inhibition is 31.8% (active).

In the case of `CCCn1nc([N+](=O)[O-])c(C(C#N)c2nc3ccccc3s2)c(Cl)c1=O` (configuration not stated), the inhibition was 63.6%.

As for `Cc1cc(C)c(NC(=S)N(CCCN2CCN(C)CC2)Cc2cccs2)c(C)c1`, the inhibition is -25.1%.

As to `COc1cc(/C=N\NC(=O)c2ccc(-c3ccccc3)cc2)ccc1OCC(N)=O`, the inhibition is -24.5%.

Take `c1cncc(-c2nnc(C3CCCCC3)o2)c1`: the inhibition was 11.8%.

In the case of `Cc1cccc(COCC(CC(C)C)N2CCN(C(=O)c3ccc(C(C)(C)C)cc3)CCC2=O)c1` (configuration not stated), the inhibition is 77% (active).

Consider `N#C/C(=C\c1cn(-c2ccccc2)nc1-c1cccnc1)c1nnc2n1CCCCC2`, for which the inhibition is -13%.

`CC(C(=O)Nc1ccc2c(c1)OCO2)N(c1ccc(Cl)cc1)S(C)(=O)=O` (configuration not stated): the inhibition was -9.6%.

As to `COc1ccc2nc(N3C(=O)CNC3=S)sc2c1`, the inhibition was -9.5%.

As for `CCOc1cccc(-c2nnc3sc(-c4ccc(C)cc4)nn23)c1`, the inhibition is -0.8%.

In the case of `COc1ccc(C(=O)/C=C/C(=O)N(CC(=O)NC2CCCCC2)Cc2cccs2)c(O)c1`, the inhibition was 36.2%.

As for `O=C(CNC(=O)c1ccc2c(c1)OCO2)N/N=C/c1cccc([N+](=O)[O-])c1`, the inhibition is -59.4%.

As to `COc1ccc(C)cc1Nc1n[n+](-c2ccccc2)c(-c2ccc(NC(C)=O)cc2)s1`, the inhibition was -19%.

As for `NNC(=O)c1cccc(COc2ccc3c(c2)CCC3)c1`, the inhibition was 62.3%.

For `CCC(C(=O)OC(C)C(=O)Nc1ccc(Cl)cn1)c1ccccc1` (configuration not stated), the inhibition was -32.2%.

As for `CC(C)(C)c1nnc(N/N=C/c2cc(Br)ccc2O)n(N)c1=O`, the inhibition was 68.7% (active).

With `Cc1ccccc1C(=O)Nc1cc(-c2cc(C(C)(C)C)oc2C)nn1C`, the inhibition was -3.8%.

Consider `COc1ccc(-c2csc(/C(C#N)=C\c3cccc([N+](=O)[O-])c3)n2)cc1`, for which the inhibition was -40.1%.

On to `O=C1[C@H]2[C@@H](c3ccc(F)cc3)N3C(=O)N(c4cccc(Br)c4)C(=O)[C@@]3(Cc3ccc(Cl)cc3)[C@H]2C(=O)N1C1CCCCC1`, for which the inhibition is -14.3%.

With `CCOC(=O)CSc1nc(N)c(C#N)cc1C#N`, the inhibition was -40.2%.

As to `O=C(O)/C=C/C(=O)NC1CCS(=O)(=O)C1` (configuration not stated), the inhibition was 99.9% (active).

Turning to `CC(=O)Nc1cccc(Cn2cccn2)c1`, the inhibition was 11.3%.

`CC(C)(C)C1=C(C#N)C(c2cccnc2)C(C#N)=C(N)O1` (configuration not stated): the inhibition was 19.8%.

On to `CCOc1ccc(CN(C)C(=O)CCl)cc1`, for which the inhibition was 10.8%.

Take `Cc1ccc(O)c(Nc2ncnc3ccc([N+](=O)[O-])cc23)c1`: the inhibition was 28.1%.

In the case of `Cc1cc(C)c2nc3nc(C)cc(C)c3c(N)c2c1`, the inhibition was -26.5%.

Take `CCOc1ccccc1N1CC(C(=O)N2CCc3ccccc32)CC1=O` (configuration not stated): the inhibition is 17.6%.

On to `CCn1cc(C(=O)NCCCOC)c(=O)c2cc(S(=O)(=O)N(C)C3CCCCC3)ccc21`, for which the inhibition was -10.9%.

Consider `Cc1cc(C(=O)O)sc1C`, for which the inhibition is -16.5%.

Regarding `CCN(CC)C(=O)CSc1nc(O)cc(=O)n1-c1ccccc1OC`, the inhibition is -12.3%.

On to `CC(=O)N1CN(Cc2ccccn2)Cc2c1sc1c2CCCC1`, for which the inhibition was -11.9%.

For `O=C(O)CCCCCNC(=O)CCn1cnc2ccccc2c1=O`, the inhibition was 21.1%.

Take `CCOCCn1c(=NC(=O)/C=C/c2ccccc2Cl)sc2cc(NC(C)=O)ccc21`: the inhibition was 18.1%.

`O=C(NCC1CC1)NC(=O)c1c(F)cccc1Cl`: the inhibition is -15.8%.

Regarding `COc1ccc(/C=N/NC(=O)COc2ccc(Cl)cc2Cl)cc1Cn1nc(C)cc1C`, the inhibition was -18%.

Consider `CCCCN(CCCC)c1ncnc2nc[nH]c12`, for which the inhibition was 84.5% (active).

As for `c1ccc(C2=NNC(=NC3CC3)SC2)cc1`, the inhibition is 59.6%.

As to `OCCN1CCN(CC(O)COCCOc2ccc(Br)cc2)CC1` (configuration not stated), the inhibition is 62.2% (active).

For `Cc1cc(-c2ccc(C)c(S(=O)(=O)N3CC(=O)Nc4ccccc43)c2)on1`, the inhibition was -2.5%.

Take `CCOC(=O)c1nnc2cc(-c3ccccc3)nn2c1C`: the inhibition was -32.6%.

In the case of `CCOC(=O)C1C(=O)NC(c2ccccc2)=NC1c1cccc(Br)c1` (configuration not stated), the inhibition was -36.5%.

With `COc1ccc(CNC(=O)Cn2cncn2)cc1OC`, the inhibition is -12.9%.

For `COc1ccc(/C=C2\SC(=O)N(CCNC(=O)Cc3coc4cc(OC)ccc34)C2=O)cc1`, the inhibition is -10.8%.

`N#Cc1c(Nc2ccccc2)sc(C(=O)c2ccccc2)c1N`: the inhibition is 0.9%.

For the compound `Cc1ccc(C(=O)NCc2ccc(F)cc2)cc1NC1=NC2CS(=O)(=O)CC2S1` (configuration not stated), the inhibition is -41.2%.

As for `COc1ccc(C(=O)Nc2ccc(N3CCCCC3)cc2)cc1Br`, the inhibition is -49%.

For `C=CCOc1ccc(Br)cc1/C=C1/SC(=Nc2ccc(C(=O)O)cc2)NC1=O`, the inhibition was 40.4% (active).

For the compound `O=[N+]([O-])c1cnc(Sc2ccncn2)s1`, the inhibition is 66% (active).

With `Cn1nc(-c2ccccc2)c2cc(C(=O)O)sc21`, the inhibition was -19.4%.

With `COc1ccc(/C=C(\C#N)C(=O)NC(C)c2ccccc2)cc1O` (configuration not stated), the inhibition is -1.1%.

For `N#CCSc1n[nH]c2nc3c(c(=O)n12)C1(CCCC1)Cc1ccccc1-3`, the inhibition was 16.8%.

As to `Cc1ccc(C(=O)NS(=O)(=O)c2ccc(N=NN(C)C)cc2)cc1`, the inhibition was 46.6% (active).

With `CCOc1ccc(C(=O)c2ccccc2C(=O)O)cc1OCC`, the inhibition was -35.3%.

For the compound `N#C/C(=C\c1cccc([N+](=O)[O-])c1)C(=O)NCC1CCCO1` (configuration not stated), the inhibition was -21%.

`CC(=O)c1sc(N/N=C\c2cccc(Br)c2)nc1C`: the inhibition is 3.9%.

For `C/C(=N\N=C(/N)SC1CC(=O)N(c2ccccc2)C1=O)c1cccs1` (configuration not stated), the inhibition is 15.7%.

With `NNC(=O)Cn1c(-c2ccccn2)nc2ccccc21`, the inhibition was -10.4%.

In the case of `O=C(CCl)Nc1c[nH]c(=O)[nH]c1=O`, the inhibition is -31.2%.

Consider `C=C1C(=O)C=C2CN(C(=O)c3ccccc3)[C@@](Cc3ccc(F)cc3)(C(=O)OC)[C@@H]12`, for which the inhibition is 98.5% (active).

Turning to `c1ccc(Oc2cnc3ccccc3n2)cc1`, the inhibition was 13.1%.

Take `Cc1cccc(/N=C/c2c(O)ccc3oc4c(c23)CCCC4)n1`: the inhibition was 3.8%.

For the compound `C=CCNC(=O)COc1ccc(Oc2ccccc2)cc1`, the inhibition was 52.1% (active).

As for `CN(C)C(=O)CN1C(=O)NC2(CCCc3ccccc32)C1=O` (configuration not stated), the inhibition is -1.9%.

As for `CCOc1ccc(NC(=S)NC(C)c2cccs2)cc1` (configuration not stated), the inhibition was -21.7%.

As to `Nc1ncc(-c2ccccc2)c(-c2ccc(OCc3ccccc3)cc2O)n1`, the inhibition was 2.3%.

For the compound `Brc1ccc(N/N=C(/N=Nc2nn[nH]n2)c2ccccc2)cc1`, the inhibition is 63.8% (active).

As for `COc1cc(/C=C/C(=O)O)cc(S(=O)(=O)N2CCc3ccccc3C2)c1OC`, the inhibition was -13.2%.

Regarding `O=C(CSc1cccc2cccnc12)N/N=C/c1ccncc1`, the inhibition was -32.7%.

In the case of `CCn1c(=O)c(C(=O)Nc2ccccc2S(N)(=O)=O)c(O)c2ccccc21`, the inhibition is -15.7%.

On to `O=C(c1cncc(Br)c1)N1CCc2ccccc2C1`, for which the inhibition was 80.2% (active).

For the compound `N#Cc1ccc(-c2nc3cc(C#N)c(C#N)cc3nc2-c2ccccc2)cc1C#N`, the inhibition is 48.5% (active).

With `O=C(CNC(=O)Cn1ccc2ccccc2c1=O)NCCCN1CCN(c2cccc(Cl)c2)CC1`, the inhibition is 9.9%.

With `Cc1ccc(N2CCN(C(=O)c3cccs3)CC2)cc1C`, the inhibition was 1.8%.

For `COC(=O)Cc1ccc(NC(=O)c2ccc(C)c(C)c2)cc1`, the inhibition is -39.1%.

Regarding `Fc1ccc(C2=NN(c3ccccc3)C(c3ccco3)C2)cc1` (configuration not stated), the inhibition is 4%.

As to `COc1cc(NC(=O)CSc2nccc(=O)[nH]2)c(C)cc1[N+](=O)[O-]`, the inhibition is -24.5%.

`Cc1ccsc1/C=C/c1ccc2ccccc2n1`: the inhibition was 27.3%.

`COc1cc(/C=N/O)ccc1OCc1ccc(C(=O)O)cc1`: the inhibition is 100% (active).

For `Cc1ccc(C(=O)NCc2nnc(SCC(=O)NC(C)c3ccccc3)n2C)cc1` (configuration not stated), the inhibition was -35.4%.

With `O=c1c(Cl)c(NCCCO)cnn1-c1nc2ccccc2[nH]1`, the inhibition was 10.3%.

With `COCCn1c(SCC(=O)Nc2ccc(S(N)(=O)=O)cc2)nc2ccccc21`, the inhibition is -3.5%.
